Whole data set: some 1,100 sequences, median “thermal melting temperature (Tm) of peptide-HLA complex” near 58, cut for the lowest 2% near 42. Only a selection was taken, and the lowest values are over-represented in it overall.
Target: HLA-A*02:01
Assay: thermal melting temperature (Tm) of peptide-HLA complex; higher = more thermostable pHLA complex
Settings: C1R-A*02:01
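Note: lysates heated 10 min at 37–73 °C, complexes pulled down with pan-HLA I antibody, peptide signal by DIA-MS relative to 37 °C, Tm where half the complex is unfolded.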

Row | Sequence | thermal melting temperature [°C]
1 | YPSEFATYL | 56.5
2 | TLLTFFHEL | 57.4
3 | NLLEIAPHL | 52.1
4 | VMFGGKQVVV | 57.5
5 | TLSDLRVYL | 64.7
6 | KLQDQIFNL | 56
7 | FVMETFVHL | 57
8 | TLIGLSIKV | 56.7
9 | YLPEDFIRV | 61.4
10 | KLDFANNVQL | 50.3
11 | MTDPIRILV | 41.9
12 | ELMEQVPHI | 48.9
13 | KLTENLVAL | 59
14 | SMGQLPHTV | 41.4
15 | ALFPERITV | 61.6
16 | YLHDQNPDAAL | 59
17 | HLFETISQA | 54.9
18 | LLDPNVKSIFV | 62.2
19 | SLAGGLDDMKA | 45.1

Row | Sequence | thermal melting temperature [°C]
20 | TTLEQPPSV | 50.3
21 | QLAQFVHEV | 62.3
22 | VLMTQQPRPVL | 48.8
23 | VLLESEQFL | 56.7
24 | VLHELTFQA | 60.4
25 | YLDEDTIYHL | 45.2
26 | GLLENIPRV | 64.8
27 | YLWPRGSPAL | 41.3
28 | SLIRNLEQL | 51.2
29 | IQDDMQTLYV | 43.4
30 | YLKDLIEEV | 62.8
31 | NQIEDNDDFQL | 42
32 | FLPQGFPDSV | 45.8
33 | RLMNDMTAV | 58.9
34 | VLGRVNLV | 45.9
35 | VILESDPQQVV | 40.1
36 | FLSSVIQNL | 58.3
37 | LLVDVEPKV | 55.5
38 | TLLGNIHAV | 59.5
